Source: PubChem
ssDAF12 agonist: S. stercoralis DAF-12 nuclear receptor activators, primary screen, cell-based, luminescence, HEK293, GRIP1 co-expression, lit1-tk-luc; HEK293 ssDAF-12/GRIP1 lit1-tk-luc reporter; % of 3 µM dafachronic acid response; activation, % at 6.8 µM; Nuclear hormone receptor DAF-12 (Strongyloides stercoralis); AID 652126, 2013; 1% of 370,000 active;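 active means activation above the mean over all tested compounds plus 3 SD, cut at about 0.9% in these data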
DAX1 inh-1: DAX1 (NR0B1) inhibitors on StAR promoter, primary screen, cell-based, luminescence, SF-1 (NR5A1), full-length DAX-1; HEK293T StAR-luciferase reporter, SF-1/DAX-1 repression relief; inhibition, % at 6.8 µM; 1.1% of 370,000 active;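 active means inhibition above the mean over all tested compounds plus 3 SD, cut at about 3.6% in these data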;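 further: higher inhibition means more luminescence from relief of DAX-1 repression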
hcDAF12 agonist: H. contortus DAF-12 nuclear receptor activators, primary screen, cell-based, luminescence, HEK293, lit1-tk-luc reporter. HEK293 hcDAF-12 lit1-tk-luc reporter; 0% DMSO, 100% Δ7-dafachronic acid. activation, % at 6.8 µM. 1.4% of 370,000 active. AID 652067, 2013;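 active means activation above the mean of all tested compounds plus 3 SD, cut at about 5.5% in these data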
hgDAF-12 ag: H. glycines DAF-12 receptor agonists, primary screen, cell-based, luminescence, HEK293, GAL4 fusion, UAS-luciferase; Nuclear hormone receptor DAF-12 (Heterodera glycines), GAL4 fusion; HEK293 GAL4-hgDAF12 UAS-luciferase reporter, agonist luminescence; normalized to butyrate control; activation, % at 6.8 µM; 1.8% of 370,000 active; AID 687014, 2013;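 active means activation above a cutoff set at the mean of all screened compounds plus 3 SD, cut at about 10% in these data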
SMARCA2 act: SMARCA2 (BRM) function activators, primary screen, cell-based, luminescence, high throughput; AID 652017, 2013; activation, % at 9.1 µM; 1% of 370,000 active; MG213 cells, MMTV-luciferase reporter, dexamethasone, overnight; in the data active means activation above about 7.8%
DAX1 inh-2: DAX1 (NR0B1) inhibitors, primary screen, cell-based, HEK293, Gal4-DAX1, luciferase luminescence; AID 504766, 2011; 0.99% of 340,000 active; HEK293 Gal4-DAX1 luciferase reporter; inhibition, % at 6.75 µM;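 active means inhibition above the mean over all tested compounds plus 3 SD, cut at about 4.2% in these data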;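 further: inhibition shows as a rise in luminescence from relieved DAX1 repression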
Target sequence (P51843 207-470 limits assumed): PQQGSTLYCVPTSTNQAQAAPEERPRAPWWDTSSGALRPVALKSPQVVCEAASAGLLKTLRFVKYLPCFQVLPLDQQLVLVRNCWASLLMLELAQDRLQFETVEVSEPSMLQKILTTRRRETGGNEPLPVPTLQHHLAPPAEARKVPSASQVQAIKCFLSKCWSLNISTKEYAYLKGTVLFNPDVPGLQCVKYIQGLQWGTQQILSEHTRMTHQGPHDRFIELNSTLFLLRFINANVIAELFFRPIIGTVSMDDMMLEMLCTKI
SMARCA2 act conf: SMARCA2 (BRM) function activators, confirmation, cell-based, luminescence, triplicate | 30% of 3,500 active | MG213 cells, MMTV-luciferase with dexamethasone, overnight; MG213 cells expressing E1A, Rb sequestered; DMSO wells 0%, reference activator 100% | shares compounds with SMARCA2 act | activation, % at 9.1 µM;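 active means activation above its plate's cutoff, the mean activation of tested wells plus 3 SD, cut at about 7.9% in these data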
VP16 Luc act: GAL4-VP16 luciferase reporter activation, counter-screen for SMARCA2 (BRM) activator project, cell-based, pG5luc, luminescence, high throughput; shares compounds with SMARCA2 act; HEK293 GAL4-VP16 pG5luc reporter; scaled: DMSO wells 0%, SAHA wells 100%; activation, % at 9.1 µM; 41% of 3,500 active;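 active means activation above the solvent-only control well mean plus 3 SD, averaged across control plates, cut at about 5.2% in these data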
Numbers stand for hits; i = inactive; nt = no result shown. This is a sample that favours compounds with a hit; in the whole collection about 4.8% have one here.

SMILES	ssDAF12 agonist	DAX1 inh-1	hcDAF12 agonist	hgDAF-12 ag	SMARCA2 act	DAX1 inh-2	SMARCA2 act conf	VP16 Luc act
CCOC(=O)c1cc(-c2ccccc2)n(CC(=O)Nc2cc(OC)cc(OC)c2)c1C	i	i	i	i	i	i	nt	nt
CCOc1ccc(CCN2C(=O)C3C4CCC(O4)C3C2=O)cc1OCC (stereo unspecified)	i	i	i	i	10	i	i	i
CCc1ccc2[nH]c(=O)c(CN(Cc3nnnn3C3CCCC3)C3CCCCC3)cc2c1	i	i	i	i	8.3	i	i	5.8
Cc1ccc(C(=O)CCNc2cccc(Br)c2)o1	i	i	i	i	8.8	i	i	i
Cc1cc(C)c(C)c(S(=O)(=O)NCCCN2CCOCC2)c1C	i	i	i	i	i	nt	nt	nt
NC(=O)Cc1ccc(C(=O)c2ccccc2)s1	i	i	i	i	i	i	nt	nt
O=C(O)c1cc(-c2ccc3ccccc3n2)nc2ccccc12	i	i	i	i	13.2	i	i	7.7
COC(=O)C1CN(Cc2ccc(Cl)cc2)CCS(=O)(=O)N1Cc1cn(Cc2ccc(Cl)cc2)nn1 (stereo unspecified)	i	i	i	i	i	nt	nt	nt
COc1ccc(NC(=O)c2ccc(C)cc2)c(OC)c1	i	i	i	11.7	13.8	i	i	6.8
O=C(CN1C(=O)c2ccccc2S1(=O)=O)NCc1ccc(F)cc1	i	i	i	i	i	i	nt	nt
C/C(=N\NC(=S)NCc1ccccc1)c1cccs1	i	i	i	i	8.1	i	i	i
Cc1nc(-c2ccc([N+](=O)[O-])cc2)sc1C(=O)O	i	i	i	i	9.6	i	i	i
Cc1nc(N2CCN(Cc3ccccc3)CC2)[nH]c(=O)c1C	i	i	i	i	i	i	nt	nt
COc1cccc2[nH]c(C(=O)NCCCN3CCCC3=O)cc12	i	i	i	i	i	i	nt	nt
Nc1cccc(O)c1	i	i	i	i	9.7	i	i	i
O=C(CSC1=NCCS1)N1CCc2ccccc21	i	i	i	i	8.1	i	12.2	8.4
O=C(CCn1c(=O)sc2ccccc21)Nc1nccs1	i	i	i	i	8.3	i	i	7.7
c1csc(-c2csc(-c3cccs3)n2)c1	i	i	i	i	i	i	nt	nt
CCOC(=O)C[n+]1c(C)csc1C	i	i	i	i	8.6	i	i	i
O=C(NCc1ccco1)c1ccc2c(c1)N(Cc1ccccc1)C(=O)CS2=O (stereo unspecified)	i	i	i	i	i	i	nt	nt
CCN1/C(=C/c2ccc3cc(C)cc(C)c3[n+]2CC)Sc2cc(C)ccc21	i	i	i	i	i	i	nt	nt
COc1ccc(-c2csc(NC(C)=O)n2)cc1OC	i	i	i	i	i	i	nt	nt
Clc1ccc(C=Cc2ccccn2)cc1	i	i	i	13	19	i	i	8.0
Cc1noc(C)c1NC(=O)N(C)C[C@H]1OCCCC[C@@H](C)Oc2ccc(NC(=O)c3ccccc3)cc2C(=O)N([C@H](C)CO)C[C@@H]1C	i	i	i	i	i	i	nt	nt
CCOC(=O)c1ccc(-n2c(CN3CCN(CCO)CC3)nc3ccc([N+](=O)[O-])cc3c2=O)cc1	i	i	i	i	9.5	i	9.8	i
SMILES	ssDAF12 agonist	DAX1 inh-1	hcDAF12 agonist	hgDAF-12 ag	SMARCA2 act	DAX1 inh-2	SMARCA2 act conf	VP16 Luc act
Cn1c(C(=O)N2CCCCCC2)cc2c(=O)n(C)c3ccccc3c21	i	i	i	i	i	i	nt	nt
CC1CN(C(=O)CCC(=O)NC(C)c2ccccc2)c2cc(Cl)ccc2O1 (stereo unspecified)	i	i	i	i	8.3	i	i	i
CC#CC#Cc1cccc(=O)o1	i	i	i	i	9.8	i	15	i
Cc1cccc(CN2C(=O)/C(=C\c3ccc(C(=O)NCCCN4CCN(C)CC4)cc3)Oc3ccccc32)c1	i	i	i	i	8.5	i	12	i
COc1ccc(S(=O)(=O)N(C)CC(=O)NCC2CCCO2)cc1OC (stereo unspecified)	i	i	i	i	i	i	nt	nt
CCN(CC)S(=O)(=O)c1cccc(-c2nnc(SCCOc3ccc(Cl)cc3)o2)c1	i	i	i	i	i	i	nt	nt
Cc1cccc(NC(=O)CN2C(=O)/C(=C3\SC(=S)N(CC4CCCO4)C3=O)c3ccccc32)c1 (stereo unspecified)	nt	nt	nt	nt	nt	i	nt	nt
COc1ccc(CC(=O)Nc2c3c(nn2-c2ccccc2C)CS(=O)C3)cc1 (stereo unspecified)	i	i	i	i	8.7	i	i	i
Cc1ccccc1C1NS(=O)(=O)N=C1N (stereo unspecified)	i	i	i	i	8.0	i	i	i
Cc1ccc(-c2nc3ccc(Br)cn3c2Cc2cccc(Cl)c2)cc1	i	i	i	i	i	nt	nt	nt
CCCCN1CC(N2CCN(CCO)CC2)CS1(=O)=O (stereo unspecified)	i	i	i	i	i	nt	nt	nt
Cc1ccc(C=C2C=C(c3ccccc3)OC2=O)cc1	i	i	i	i	8.6	i	i	6.1
N#C/C(=C\c1c[nH]c2ccccc12)C(=O)NC1CC1	i	i	i	i	10	i	11	11
CCN1CCN(c2cc(C)c3cc(NC(=O)c4cc(OC)cc(OC)c4)ccc3n2)CC1	i	i	i	i	9.9	i	14	5.5
CCCCOC(=O)Nc1ccc(N2CCOCC2)cc1	i	i	i	i	10.5	i	9.8	5.7
C/C(=N\NC(=O)c1ccc(F)cc1)c1ccccn1	i	i	i	i	9.6	i	i	i
O=C(Nc1ccc(-c2cn3ccccc3n2)cc1)c1cccs1	i	i	i	12	8.1	i	28	14
CCc1nnc(NC(=O)c2cccc(NC(=O)C(C)C)c2)s1	i	i	i	i	8.8	i	i	5.9
CSc1ccccc1OCc1cc(C(=O)NCc2ccc(C)s2)no1	i	i	i	i	i	i	nt	nt
O=C(NNC(=O)c1ccccc1Cl)c1cccnc1	i	i	i	i	i	i	nt	nt
